A selection: hits, their analogues and other compounds. The true share with any hit is near 3%.
TRAIL sens C8 = caspase-8 TRAIL sensitization | hit rate 1% among 360,000 | inhibition (viability loss, TRAIL sensitization), % at 10 µM | NB7+C8 cells + TRAIL, ATPlite viability luminescence;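 active = compounds causing at least 50% loss of cell viability in the single-dose screen, relative to plate controls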
SENP8 block-1 = inhibitors of human SENP8 protease; Q96LD8; purified SENP8, Z-RLRGG-aminoluciferin cleavage, luminescence; inhibition, % at 10 µM; hit rate 1.2% among 330,000; AID 2540; in the data active = inhibition above about 50%
Target sequence (Q96LD8 whole entry, looked up): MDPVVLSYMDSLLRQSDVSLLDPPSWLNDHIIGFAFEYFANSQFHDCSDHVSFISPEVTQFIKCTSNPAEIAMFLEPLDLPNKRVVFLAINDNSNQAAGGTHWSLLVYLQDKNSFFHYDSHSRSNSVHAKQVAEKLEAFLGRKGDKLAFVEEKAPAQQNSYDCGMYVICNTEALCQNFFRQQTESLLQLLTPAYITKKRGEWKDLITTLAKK
SENP7 block = inhibitors of human SENP7 protease; Q9BQF6; recombinant SENP7, Z-RLRGG-aminoluciferin luminescence, 40 min; inhibition, % at 5 µM; hit rate 1.5% among 330,000; AID 434973;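 active = inhibition above about 50% at the single test dose, limit read from the data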;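 note: plate controls were DMSO with enzyme for no effect and no enzyme buffer wells for full effect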
Target sequence (Q9BQF6 706-1050 limits assumed): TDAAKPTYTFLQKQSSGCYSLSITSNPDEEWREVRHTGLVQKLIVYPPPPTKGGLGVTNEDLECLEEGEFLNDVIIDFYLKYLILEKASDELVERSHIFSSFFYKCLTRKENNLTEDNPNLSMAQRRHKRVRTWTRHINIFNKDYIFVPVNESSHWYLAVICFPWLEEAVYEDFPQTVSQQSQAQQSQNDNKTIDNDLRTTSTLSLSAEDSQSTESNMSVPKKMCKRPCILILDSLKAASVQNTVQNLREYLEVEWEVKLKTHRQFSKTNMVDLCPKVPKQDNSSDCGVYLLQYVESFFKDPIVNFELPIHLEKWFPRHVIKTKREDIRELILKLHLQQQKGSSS
SENP6 inh = blocks the human protease SENP6 | Q9GZR1 | Recombinant SENP6 catalytic domain, aminoluciferin luminescence | inhibition, % at 10 µM | hit rate 1.8% among 330,000 | AID 2599;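 active = inhibition above about 50% at the single tested dose, limit read from the data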;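 note: plate controls were DMSO wells with enzyme for no effect and DMSO wells lacking enzyme for full effect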
PPC-1+TRAIL kill = compounds killing PPC-1 cancer cells with TRAIL present (potentiator screen, no TRAIL-free arm); AID 1443; PPC-1 cells + TRAIL, ATPLite viability luminescence; hit rate 0.41% among 220,000; cell killing (% activity), % at 4 µM or 5 µM;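 active = cell killing above 50% in the first pass at 4 µM, then a duplicate retest at 5 µM averaging 50% or more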;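 note: plate controls were cells with TRAIL plus DMSO for no effect and medium-only wells lacking cells for full effect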
SENP8 block-2 = blocks human SENP8 cleavage of Nedd8 substrate. recombinant SENP8, Nedd8 substrate fluorescence. inhibition, % at 20 µM. hit rate 0.64% among 360,000; in the data active = inhibition mostly above about 40%, no sharp cut-off; inactive = mostly below about 27%
SENP8 conf = human SENP8 inhibition, confirmed; shares compounds with SENP7 block; Recombinant SENP8, Z-RLRGG-aminoluciferin luminescence, 60 min; inhibition, % at 12.5 µM; hit rate 40% among 6,200;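 active = mean inhibition across replicates above about 50%, limit read from the data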
SENP6 confirm = confirmation of human SENP6 protease inhibitors; hit rate 58% among 6,200; recombinant SENP6, Z-RLRGG-aminoluciferin luminescence; AID 488915; shares compounds with SENP7 block; inhibition, % at 12.5 µM
SENP7 conf = confirmation of human SENP7 protease inhibitors; inhibition, % at 12.5 µM; recombinant SENP7, Z-RLRGG-aminoluciferin luminescence, 40 min; shares compounds with SENP7 block; hit rate 69% among 6,200
Casp3 select = caspase-3 inhibition (SENP selectivity assay); shares compounds with SENP7 block; purified caspase-3, Z-DEVD-aminoluciferin luminescence, 60 min; inhibition, % at 12.5 µM; hit rate 60% among 6,200; AID 488918;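 active = mean inhibition above about 50%, limit read from the data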;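 note: plate controls were enzyme with DMSO for no effect and wells without caspase-3 for full effect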
Luc interf = counter-screen for SENP inhibitors: luminescence interference | shares compounds with SENP7 block | Pre-incubated SENP8/Z-RLRGG-aminoluciferin, luciferase luminescence interference | inhibition, % at 12.5 µM | hit rate 39% among 6,200;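 active = mean inhibition above about 50% when retested at one dose, limit read from the data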;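 note: plate controls were DMSO wells with completed reaction for no effect and substrate without enzyme for full effect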
Active calls of the source: *; nt = no result given.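 Rule for the calls, unless noted: active = mean inhibition above about 50% in the one-dose retest (limit read from the data); inactive = the rest.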

SMILES	TRAIL sens C8	SENP8 block-1	SENP7 block	SENP6 inh	PPC-1+TRAIL kill	SENP8 block-2	SENP8 conf	SENP6 confirm	SENP7 conf	Casp3 select	Luc interf
COc1ccc(/C=C/C(=O)N[C@H](C(=O)O)C(C)C)cc1	15	2	1	11	27	4	nt	nt	nt	nt	nt
CCCCC1CCC(C(=O)OC(C)C(=O)Nc2ccc(NC(C)=O)cc2)CC1 (stereo not given)	-12	1	3	-4	nt	15	nt	nt	nt	nt	nt
Nc1c(-c2ccccc2)cnn1-c1ccccc1	54*	70*	83*	79*	nt	11	75*	72*	94*	88*	78*
COc1ccccc1C(=O)Nc1ccc2c(c1)CCCN2C(=O)c1cccs1	0	47	55*	54*	nt	3	66*	64*	84*	65*	58*
CC(C)(C)NC(=O)CN(C(=O)CSc1nnc(COc2ccccc2)o1)c1cccc(F)c1	7	2	52*	-5	7	12	0	-1	-3	-4	-4
COCc1ccc(C(=O)N2CCCC(N3CCN(c4ccc(F)cc4)CC3)C2)o1 (stereo not given)	-3	-3	1	-4	nt	7	nt	nt	nt	nt	nt
CN(C(=O)c1cccc(NC(=O)c2ccco2)c1)c1ccccc1	-11	9	-7	-2	nt	8	nt	nt	nt	nt	nt
O=C(O)c1ccc(N/N=C/c2ccncc2)cc1	-2	85*	94*	90*	nt	5	91*	93*	100*	88*	94*
COc1ccc(OC)c(-c2cc(C(=O)N/N=C(\C)c3cccnc3)c3ccccc3n2)c1	-4	-2	10	-24	nt	-72	nt	nt	nt	nt	nt
Cc1ccccc1OCC(=O)Nc1cccc(N(C)S(C)(=O)=O)c1	20	1	13	-9	0	15	nt	nt	nt	nt	nt
CCCCOc1ncnc2c1[nH]c1ccc(OC)cc12	nt	16	77*	34	19	nt	27	29	48	46	5
COc1ccc2cc(-c3ccon3)ccc2c1	12	-4	8	13	nt	-76	nt	nt	nt	nt	nt
O=C(O/N=C1/CCCc2occc21)c1ccc(Cl)cc1Cl	1	55*	73*	67*	14	5	-2	46	43	53*	25
Cc1c(/C(O)=C2\C(=O)C(=O)N(CCN(C)C)C2c2ccccc2)cnn1-c1ccccc1 (stereo not given)	-6	-4	2	-9	4	-38	nt	nt	nt	nt	nt
Cc1ccc(C2C(C#N)=C(N)Oc3cc4c(cc32)OCO4)cc1 (stereo not given)	0	-5	-6	4	8	-391	nt	nt	nt	nt	nt
Cc1ccc(OCCN2CCC2(C)C(=O)Nc2ccc3c(c2)OCCO3)cc1 (stereo not given)	1	nt	nt	nt	nt	1	nt	nt	nt	nt	nt
NNc1nc2c(-c3ccc(F)cc3)nnn2c2ccccc12	18	92*	92*	97*	17	-440	22	81*	71*	78*	31
O=C(Nc1nccs1)c1ccc2c(c1)OCO2	25	44	48	63*	nt	6	-5	8	68*	67*	0
O=C(NC1CCCCC1)c1n[nH]c2c1CCCCC2	78*	84*	90*	89*	nt	12	86*	86*	97*	94*	73*
CCCC(=O)NCc1nc2ccccc2n1CC(=O)c1ccccc1	5	1	4	-9	nt	22	nt	nt	nt	nt	nt
Cn1cccc1/C=N/NC(=O)c1ccccn1	8	8	29	31	19	-23	nt	nt	nt	nt	nt
Nc1c(C(=O)c2ccc(Cl)cc2)sc2nsc(SCCN3CCOCC3)c12	26	0	-2	-11	-10	38	nt	nt	nt	nt	nt
COC(=O)C1(O)CC(C(C)C)=NN1C(=O)c1ccccc1 (stereo not given)	2	-4	-6	-4	10	20	nt	nt	nt	nt	nt
Cc1c(C(=O)OCC(=O)Nc2ccc(N3CCOCC3)cc2)oc2ccccc12	12	0	4	6	nt	-3	nt	nt	nt	nt	nt
Cc1ccsc1/C=C/c1ccc2cccc(O)c2n1	9	86*	91*	94*	29	-41	95*	97*	101*	91*	84*
SMILES	TRAIL sens C8	SENP8 block-1	SENP7 block	SENP6 inh	PPC-1+TRAIL kill	SENP8 block-2	SENP8 conf	SENP6 confirm	SENP7 conf	Casp3 select	Luc interf
CCCCOc1ccc(-c2ncc(C(=O)O)c(C)n2)cc1	0	80*	88*	86*	5	21	88*	87*	98*	48	64*
O=C(Nc1ccc(COc2ccccc2)cc1)c1cccc([N+](=O)[O-])c1	4	-4	63*	9	0	16	-1	0	2	6	5
O/C(=C\c1nc2ccccc2[nH]1)c1cccs1	11	33	20	61*	nt	-99	40	74*	66*	38	46
CC1CCN(C2=C(NS(=O)(=O)c3ccccc3)C(=O)c3ccccc3C2=O)CC1	1	17	17	49	12	33	nt	nt	nt	nt	nt
NNC(=O)c1cccc(COc2ccc3c(c2)CCC3)c1	46	44	17	69*	41	16	68*	61*	88*	45	86*
CCOc1ccc(NC(=O)n2ncc3c(C)cccc32)cc1	36	81*	91*	64*	nt	22	-4	3	6	10	-3
Clc1ccc(-c2cc(-c3ccccc3)on2)cc1	18	-4	58*	11	nt	10	13	9	-2	9	1
C[C@H](NC(=O)c1ncn2c1c(=O)[nH]c1ccccc12)c1ccccc1	22	nt	nt	nt	nt	-346	nt	nt	nt	nt	nt
COCCNC(=O)C1=C(N)C(C(=O)Nc2ccc(C)c(S(=O)(=O)N3CCCCC3)c2)SC1=Nc1ccc(C)cc1C (stereo not given)	0	-3	-5	-36	8	-6	nt	nt	nt	nt	nt
CCc1ccc(OCc2nc(-c3ccccn3)no2)c(Br)c1	55*	90*	91*	93*	20	-2	95*	96*	101*	87*	79*
COc1ccc(Nc2nc(C)cc(C)n2)cc1Cl	4	39	67*	70*	nt	20	62*	59*	86*	68*	65*
COc1cccc(NC(=O)N2CCc3ccccc3C2)c1	11	30	53*	53*	nt	-7	42	42	80*	70*	56*
Cc1cc(C)nc(N(C#N)Cc2ccccc2C)n1	-7	0	96*	-9	9	25	-7	0	-3	-2	-2
O=C(O)c1ccccc1COc1ccccc1Cl	-4	-3	6	-18	14	5	nt	nt	nt	nt	nt
